Data: PubChem BioAssay AID1053205 (Broad Institute, 2014)
Entries with a potency or affinity are not part of this list. Records with an inconclusive call do not appear. The source made the active and inactive calls.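 Rule for the calls: active = compounds lowering the FRET ratio whose fitted half-maximal concentration is at most twice their top tested dose; inconclusive = flat partial drop between 30 and 70 percent, or bad fit; inactive = the rest.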

target: Voltage-dependent L-type calcium channel subunit alpha-1D (Homo sapiens) (UniProt Q01668); test: disruptors of CaV1.3 IQ/ICDI domain association – cell-based, HEK293, YFP-IQ/CFP-ICDI FRET, cherry-picks, dose response (AID 1053205); settings: HEK293 YFP-IQ/CFP-ICDI FRET ratio, 10 min; series mostly up to 35 µM;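 note: 0% = median of neutral control wells and -100% = median of positive control wells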
Sequence (Q01668 whole entry, looked up, the tested form may be a part): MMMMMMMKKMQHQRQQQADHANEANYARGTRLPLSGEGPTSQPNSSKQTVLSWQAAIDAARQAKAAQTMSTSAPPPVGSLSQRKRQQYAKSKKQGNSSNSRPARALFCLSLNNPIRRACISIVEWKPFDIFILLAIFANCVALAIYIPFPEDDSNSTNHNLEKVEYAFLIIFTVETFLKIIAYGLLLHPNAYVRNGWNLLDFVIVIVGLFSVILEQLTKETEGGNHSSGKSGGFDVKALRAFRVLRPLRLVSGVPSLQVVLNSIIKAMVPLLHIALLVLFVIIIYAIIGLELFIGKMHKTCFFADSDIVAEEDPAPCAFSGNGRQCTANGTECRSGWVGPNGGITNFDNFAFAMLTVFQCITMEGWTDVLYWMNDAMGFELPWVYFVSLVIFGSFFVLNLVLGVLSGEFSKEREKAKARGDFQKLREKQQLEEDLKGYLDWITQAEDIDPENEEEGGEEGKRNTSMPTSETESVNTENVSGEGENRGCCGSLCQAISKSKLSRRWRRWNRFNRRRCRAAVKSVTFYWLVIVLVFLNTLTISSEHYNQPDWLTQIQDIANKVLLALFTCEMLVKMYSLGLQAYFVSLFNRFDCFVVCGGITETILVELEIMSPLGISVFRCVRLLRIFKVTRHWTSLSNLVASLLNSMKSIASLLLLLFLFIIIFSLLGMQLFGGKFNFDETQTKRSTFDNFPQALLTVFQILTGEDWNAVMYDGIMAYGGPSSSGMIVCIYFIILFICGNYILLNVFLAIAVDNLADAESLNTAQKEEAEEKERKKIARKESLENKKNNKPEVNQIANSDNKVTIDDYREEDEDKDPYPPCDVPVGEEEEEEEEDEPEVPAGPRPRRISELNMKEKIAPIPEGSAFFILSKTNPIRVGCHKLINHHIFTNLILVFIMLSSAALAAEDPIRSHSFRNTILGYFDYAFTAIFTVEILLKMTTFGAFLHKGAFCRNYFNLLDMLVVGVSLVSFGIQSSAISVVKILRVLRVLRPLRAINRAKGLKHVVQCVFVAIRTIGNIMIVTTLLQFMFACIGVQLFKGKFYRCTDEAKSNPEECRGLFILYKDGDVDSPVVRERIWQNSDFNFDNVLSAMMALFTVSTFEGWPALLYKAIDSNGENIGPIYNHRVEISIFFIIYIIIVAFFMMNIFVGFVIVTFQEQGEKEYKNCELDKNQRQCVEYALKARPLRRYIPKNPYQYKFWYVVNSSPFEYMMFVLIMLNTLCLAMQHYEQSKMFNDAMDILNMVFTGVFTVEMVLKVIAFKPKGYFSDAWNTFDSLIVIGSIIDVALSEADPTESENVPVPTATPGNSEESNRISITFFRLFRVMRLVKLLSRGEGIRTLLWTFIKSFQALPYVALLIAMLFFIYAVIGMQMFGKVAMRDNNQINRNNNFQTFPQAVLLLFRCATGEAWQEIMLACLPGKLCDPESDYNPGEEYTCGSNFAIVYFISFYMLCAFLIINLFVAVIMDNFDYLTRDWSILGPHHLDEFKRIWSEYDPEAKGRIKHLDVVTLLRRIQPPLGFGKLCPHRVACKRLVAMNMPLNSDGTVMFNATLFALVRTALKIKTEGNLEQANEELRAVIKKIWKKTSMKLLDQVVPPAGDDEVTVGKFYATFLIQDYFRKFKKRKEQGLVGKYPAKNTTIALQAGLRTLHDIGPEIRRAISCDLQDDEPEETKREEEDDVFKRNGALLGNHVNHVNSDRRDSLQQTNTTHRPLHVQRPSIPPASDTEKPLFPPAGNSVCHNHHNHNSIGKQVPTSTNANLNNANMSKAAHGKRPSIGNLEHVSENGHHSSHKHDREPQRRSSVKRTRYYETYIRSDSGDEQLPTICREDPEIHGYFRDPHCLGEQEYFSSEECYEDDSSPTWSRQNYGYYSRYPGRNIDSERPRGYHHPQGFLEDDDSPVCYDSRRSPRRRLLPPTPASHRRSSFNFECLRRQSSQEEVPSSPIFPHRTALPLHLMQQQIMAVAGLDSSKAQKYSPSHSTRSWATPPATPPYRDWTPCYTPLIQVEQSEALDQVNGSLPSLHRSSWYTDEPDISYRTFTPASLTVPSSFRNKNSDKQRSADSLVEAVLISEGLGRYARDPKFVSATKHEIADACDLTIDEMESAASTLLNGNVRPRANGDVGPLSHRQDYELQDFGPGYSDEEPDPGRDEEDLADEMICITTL

outcome, inactive:
Cc1cc2cc(CNC(=O)c3ccco3)ccc2n1C
N=c1oc2cc(O)ccc2cc1C(=O)Nc1ccc(Br)cc1
Cc1cc(C)nc(SCC(=O)Nc2ccc(S(=O)(=O)Nc3onc(C)c3C)cc2)n1
S=C(NCC1CCCO1)N1CCN(Cc2ccccc2Cl)CC1 (stereo unspecified)
CCCOc1ccc(NC(=O)c2c(-c3ccccc3)noc2C)cc1
CCOc1ccc(-n2c(SCC(=O)Nc3nccs3)nnc2-c2ccoc2C)cc1
O=c1oc2cc(O)ccc2cc1S(=O)(=O)c1ccccc1
CCc1nc(SCC(=O)c2ccccc2)c2ccccc2n1
c1ccc2cc3c(NCCN4CCOCC4)ccnc3cc2c1
Nc1cccc2c1C(=O)N(c1ccccc1)C2=O
COc1ccccc1OCc1ccc(C(=O)N(C)c2ccccc2)o1
Cc1cccn2c(=O)c3cc(C#N)c(=NC(=O)c4cccs4)n(CC(C)C)c3nc12
Cc1noc(C)c1S(=O)(=O)N(CC(=O)N1CCCCCC1)c1ccc(C(C)C)cc1
O=C(Cc1csc(-c2ccccc2)n1)NCc1ccccc1F
CSc1ccc(Cn2c(C)c(C(=O)NCCC#N)sc2=O)cc1
CCc1cccc(OC2OC(CO)C(O)C(O)C2NC(C)=O)c1 (stereo unspecified)
CC1CCCCC1NC(=O)CN1C(=O)c2cccc(N)c2C1=O (stereo unspecified)
COCCNC(=O)c1cc2c(=O)n3cccc(C)c3nc2n(Cc2ccncc2)c1=N
CSCCC1(C(=O)O)NC(c2ccccc2O)C2C(=O)N(C(C)C)C(=O)C21 (stereo unspecified)
CCOCCCNc1c(CC)c(C)c(C#N)c2nc3ccccc3n12
O=C(NNc1c2ccccc2nc2ccccc12)c1ccc(O)cc1
O=C(Nc1ccc2c(c1)OCCO2)c1ccc(NC(=O)C2CCCO2)cc1 (stereo unspecified)
CCOC(=O)c1c2ccc(OCC(=O)NN)cc2n2ccccc12
Cc1c(C(=O)NCc2ccc(Cl)c(Cl)c2)sc(=O)n1Cc1cccc(F)c1
CC(=O)Nc1cccc(-c2ccnc3c2CC(C(=O)NCc2cccc(Cl)c2)O3)c1 (stereo unspecified)
CCC(C)n1c(=N)c(C#N)cc2c(=O)n3cc(C)ccc3nc21 (stereo unspecified)
O=C(NCc1ccc(F)cc1)C1CCCN1C(=O)Nc1cccc(F)c1 (stereo unspecified)
CCN1C(=O)c2cccc3c(S(=O)(=O)N(C)C)ccc1c23
CCOc1ccc(S(=O)(=O)Nc2ccc(C(=O)N(CC)CC(=O)NCc3cccs3)cc2)cc1
CN1CCc2c(sc(NC(=O)C3CCCCC3)c2C(N)=O)C1
CC(C)c1ccc(/C=C2\Oc3c(ccc(O)c3CN3CCN(C)CC3)C2=O)cc1
COc1ccc(C[C@H]2CN3C(=NC[C@@H]3Cc3ccccc3)N2CCNC(=O)CCC2CCCCC2)cc1
CSc1ccc(Cl)c(C(=O)N2CCOc3ccccc32)c1
Nc1nc(-c2cc(O)ccc2[N+](=O)[O-])cc(-c2ccccc2)c1[N+](=O)[O-]
c1ccc(-c2cn3nc4c(nc3n2)CCCC4)cc1

FRET change, negative = inhibition, inactive:
COc1ccc(CNC(=O)c2sc(=O)n(Cc3ccc(C)cc3)c2C)cc1OC 4.95% [at 8 µM]
